Results filed as inconclusive are left out. Entries that show only a call come without a potency. The source made the active and inactive calls. Calls follow the shape of the dose curve; as a rule, active = well fitted inhibition curve with a large enough effect; inconclusive = small, poorly fitted or top-dose-only effect; inactive = flat fitted curve, though single readings scatter.
Key:
Test in all cases: qHTS profiling for inhibitors of Plasmodium falciparum proliferation (AID 504749); also: nearly all actives have a fitted effect of over 60% in size
Settings in all cases: P. falciparum in erythrocytes, SYBR Green DNA, 72 h; series mostly up to 28.7 µM
DFO2036 = system: DFO2036
Summary of the method: (§1)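 Fluorescence of SYBR Green-bound parasite DNA, read at 485/535 nm, served as the growth measure. Infected erythrocytes were cultured with compound 72 h; artemisinin (0.29 uM) and DMSO wells defined the normalization range.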

DIV17 = system: DIV17
Summary of the method: as §1

DIV30 = system: DIV30
Summary of the method: as §1

Dd2 = system: Dd2
Summary of the method: as §1

ECU = system: ECU
Summary of the method: as §1

FAB9 = system: FAB9
Summary of the method: as §1

GB4 = system: GB4
Summary of the method: as §1

HB3 = system: HB3
Summary of the method: as §1

ICS = system: ICS
Summary of the method: as §1

JCK = system: JCK
Summary of the method: as §1

N140 = system: N140
Summary of the method: as §1

P93_24 = system: P93_24
Summary of the method: as §1

P94_40 = system: P94_40
Summary of the method: as §1

PAD = system: PAD
Summary of the method: as §1

PC15 = system: PC15
Summary of the method: as §1

PC26 = system: PC26
Summary of the method: as §1

PC49 = system: PC49
Summary of the method: as §1

SC27B = system: SC27B
Summary of the method: as §1

TAB109 = system: TAB109
Summary of the method: as §1

DIV14 = system: DIV14
Summary of the method: as §1
Potency is read from the fitted curve at half-maximal effect.

Structure (SMILES) | Potency (DFO2036) | Potency (DIV17) | Potency (DIV30) | Potency (Dd2) | Potency (ECU) | Potency (FAB9) | Potency (GB4) | Potency (HB3) | Potency (ICS) | Potency (JCK) | Potency (N140) | Potency (P93_24) | Potency (P94_40) | Potency (PAD) | Potency (PC15) | Potency (PC26) | Potency (PC49) | Potency (SC27B) | Potency (TAB109) | Potency (DIV14)
IC(I)I | inactive | inactive | inactive | inactive | inactive | inactive | inactive | inactive | inactive | inactive | inactive | inactive | inactive | inactive | inactive | inactive | inactive | inactive | inactive | 
CCCCC(CC)COC(=O)CC(C(=O)OCC(CC)CCCC)S(=O)(=O)O (configuration not stated) |  | inactive | inactive |  |  |  | inactive |  |  |  |  |  |  |  |  | inactive |  |  |  | inactive
O=C(O)c1cc(O)c2c(c1)[O][Bi][O]2 | inactive |  | inactive | inactive | inactive | inactive | inactive | inactive | inactive | inactive | inactive | inactive | inactive | inactive | inactive | inactive | inactive | inactive | inactive | inactive
O=CCCCC=O | inactive |  |  | inactive | inactive | inactive |  |  | 7.08 µM (active) | inactive | inactive |  | inactive | inactive | inactive |  | inactive | inactive | inactive | inactive
COC(=O)[C@H]1[C@H]2CC3c4[nH]c5ccccc5c4CCN3C[C@@H]2CC[C@@H]1O (some centres not stated) | inactive |  |  | inactive | inactive | inactive |  | inactive | inactive | inactive | inactive | inactive |  | inactive | inactive |  | inactive | inactive | inactive | 
CCCCCC(CC)COC(=O)CC(C(=O)OCC(CC)CCCC)S(=O)(=O)O (configuration not stated) | inactive |  |  | inactive | inactive | inactive |  | inactive | inactive | inactive | inactive | inactive | inactive | inactive | inactive |  | inactive | inactive | inactive | 
NC1C2CN(c3nc4c(cc3F)c(=O)c(C(=O)O)cn4-c3ccc(F)cc3F)CC12 (configuration not stated) |  |  | inactive |  |  |  |  |  |  |  |  |  |  |  |  | inactive |  |  |  | 
CN=C(NC#N)Nc1ccc(C2=NNC(=O)C[C@@H]2C)cc1 | inactive |  |  | inactive | inactive | inactive |  | inactive | inactive | inactive | inactive | inactive | inactive | inactive | inactive |  | inactive | inactive | inactive | 
CCCCCCOc1ccc(C(=N)N(CCCC)CCCC)c2ccccc12 |  | 12 µM (active) |  |  | 8.91 µM (active) |  | 10.7 µM (active) |  | 2.82 µM (active) |  |  | inactive | 12.6 µM (active) |  | 10 µM (active) |  |  |  | 7.94 µM (active) | 12 µM (active)
O=S(=O)(O)c1cc(O)c2c(N=Nc3ccc(Nc4ccccc4)c4c(S(=O)(=O)O)cccc34)cc(S(=O)(=O)O)cc2c1 |  |  | inactive |  | inactive | inactive | inactive | inactive |  | inactive |  |  |  | inactive |  |  |  | inactive |  | 
CC1=C(/C=C/C(C)=C/C=C/C(C)=C/C=C/C=C(C)/C=C/C=C(C)/C=C/C2=C(C)C(=O)CCC2(C)C)C(C)(C)CCC1=O | inactive | inactive | inactive | inactive | inactive | inactive | inactive | inactive | inactive | inactive | inactive | inactive | inactive | inactive | inactive | inactive | inactive | inactive | inactive | 
CCCCC(=O)O[C@]1(C(=O)CO)[C@H](C)C[C@H]2[C@@H]3CCC4=CC(=O)C=C[C@]4(C)[C@@]3(F)[C@@H](O)C[C@@]21C |  |  |  | inactive |  | inactive |  | inactive |  | inactive |  |  | inactive |  |  |  | inactive | inactive |  | 
C=C1C(=CC=C2CCC[C@@]3(C)[C@@H]2CC[C@H]3[C@H](C)CCCC(C)C)C[C@@H](O)C[C@@H]1O |  |  | inactive | 10 µM (active) | 10 µM (active) | inactive | inactive | 12.6 µM (active) | 12.6 µM (active) | inactive | 14.1 µM (active) |  |  |  |  | inactive |  |  |  | inactive
Clc1cc(Cl)c(OCC#CI)cc1Cl |  | 13.5 µM (active) |  |  |  |  | 10.7 µM (active) |  | 7.94 µM (active) |  | 10 µM (active) | 7.94 µM (active) | 11.2 µM (active) | 11.2 µM (active) |  |  |  |  | 11.2 µM (active) | 9.53 µM (active)
CCOC(=O)C1=CC2(CC)CCCN3CCc4c(n1c1ccccc41)C32 (configuration not stated) | 11.2 µM (active) |  |  | 12.6 µM (active) | 11.2 µM (active) | 7.94 µM (active) |  | 12.6 µM (active) | 10 µM (active) |  | 8.91 µM (active) | 7.94 µM (active) | 12.6 µM (active) | 11.2 µM (active) | 11.2 µM (active) |  |  | 10 µM (active) | 7.94 µM (active) | 
CC(C)N=c1cc2n(-c3ccc(Cl)cc3)c3ccccc3nc-2cc1Nc1ccc(Cl)cc1 | inactive | inactive | inactive | inactive | inactive | inactive | inactive | inactive | 3.16 µM (active) | inactive | inactive | inactive |  | inactive |  | inactive | inactive | inactive | inactive | 
CC[C@@]1(O)C(=O)OCc2c1cc1n(c2=O)Cc2cc3c([N+](=O)[O-])cccc3nc2-1 | 5.01 µM (active) |  |  | 8.91 µM (active) | 7.94 µM (active) |  | 6.75 µM (active) |  | 5.01 µM (active) |  | 8.91 µM (active) | 7.94 µM (active) | 5.01 µM (active) |  |  |  |  | 5.62 µM (active) | 3.98 µM (active) | 
CC(=O)Oc1cc(C)c(OC(C)=O)c2ccccc12 |  | 6.75 µM (active) |  |  |  |  | 7.57 µM (active) |  | 6.31 µM (active) |  |  | 7.94 µM (active) |  |  | 4.47 µM (active) | 7.57 µM (active) |  |  |  | 6.01 µM (active)
COc1cc(-c2ccc(-[n+]3nc(-c4ccccc4)nn3-c3ccc([N+](=O)[O-])cc3)c(OC)c2)ccc1-[n+]1nc(-c2ccccc2)nn1-c1ccc([N+](=O)[O-])cc1 |  | 15.1 µM (active) | 12 µM (active) |  | 12.6 µM (active) |  | 12 µM (active) |  | 8.91 µM (active) |  |  |  | 10 µM (active) |  |  | 15.1 µM (active) |  |  |  | 12 µM (active)
C#C[C@]1(O)CC[C@H]2[C@@H]3CCC4=CCCC[C@@H]4[C@H]3C(=C)C[C@@]21CC |  | inactive | inactive | inactive |  | inactive | inactive | inactive | 10 µM (active) | inactive |  |  |  |  | inactive | inactive |  |  |  | inactive
Cc1ccccc1OCC(O)CNCCOc1ccc(C(N)=O)cc1 (configuration not stated) | inactive |  | inactive | inactive | inactive | inactive |  | inactive | inactive | inactive | inactive | inactive | inactive | inactive | inactive | inactive | inactive | inactive | inactive | inactive
CC1=C(/C=C/C(C)=C/C=C/C(C)=C/CO)C(C)(C)CCC1 |  | 16.9 µM (active) |  | 14.1 µM (active) | 10 µM (active) | inactive |  |  | 7.08 µM (active) | inactive | 8.91 µM (active) |  |  |  |  |  |  |  |  | 12 µM (active)
CN1C(=O)CN2CCc3ccccc3C2c2cc(Cl)ccc21 (configuration not stated) | inactive | 6.01 µM (active) |  | inactive |  | inactive |  | inactive |  | inactive |  |  | inactive |  | inactive |  | inactive |  |  | 
CCOc1ccc(N=Nc2ccc(N)cc2N)cc1 | inactive |  | inactive | inactive |  | inactive |  | inactive |  | inactive | inactive |  |  |  | inactive | inactive | inactive |  | inactive | 
COC(=O)CCC(=O)CN | inactive | inactive | inactive | inactive | inactive | inactive | inactive | inactive | inactive | inactive | inactive | inactive | inactive | inactive | inactive | inactive | inactive | inactive | inactive | 
O=C(O)c1cc(=O)c2c3nc4ccccc4oc-3cc(=O)c2[nH]1 | inactive |  | inactive | 12.6 µM (active) |  | inactive | 16.9 µM (active) | 12.6 µM (active) | 0.891 µM (active) | inactive | inactive |  | inactive |  |  |  | inactive |  |  | 
O=C(Nc1ccc(Br)cc1)c1cc(Br)c(Br)s1 |  |  |  |  |  | inactive |  |  |  |  |  |  |  |  | inactive |  | inactive |  |  | 10.7 µM (active)

Reference: PubChem BioAssay (NCATS)
